Measurements taken from the supplement of paper PMC11732987, “Enantioselective OTUD7B fragment discovery through chemoproteomics screening and high-throughput optimisation” (Communications Chemistry, 2025).

Key:
Assay in all cases: log2 ratio of Biotin-Ahx-Ub-VS probe labelling (fragment/DMSO); higher = less target engagement (more negative = stronger competition), active = hit call of the paper (q ≤ 0.05, log2 ratio ≤ -1)
Details in all cases: compound concentration: 200 uM; treatment time: 3 h
OTUD6B = molecular target: T1, OTUD6B (UniProt Q8N6M0)
T1 sequence (whole entry): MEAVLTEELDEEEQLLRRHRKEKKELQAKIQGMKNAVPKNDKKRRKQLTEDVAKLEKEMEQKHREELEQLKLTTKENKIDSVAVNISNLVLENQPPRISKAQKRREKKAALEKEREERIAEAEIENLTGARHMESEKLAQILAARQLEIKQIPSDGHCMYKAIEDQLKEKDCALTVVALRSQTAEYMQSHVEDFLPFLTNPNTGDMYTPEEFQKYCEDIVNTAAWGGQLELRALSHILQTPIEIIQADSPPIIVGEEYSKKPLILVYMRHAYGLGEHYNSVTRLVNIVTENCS
In short: (§1)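 Fragment (200 µM) or vehicle was incubated for 3 h with triplicate HEK293T lysate samples of 495 µg, which were then treated with Biotin-Ahx-Ub-VS at 0.5 µM final for 1 h. Labelled DUBs were enriched on NeutrAvidin, digested with LysC and trypsin, and analysed by diaPASEF LC-MS/MS. Values are average log2 fragment/vehicle ratios from an unpaired t-test on global-median-normalised Spectronaut label-free quantities, using proteins with ≥2 unique peptides.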

OTUD7B = molecular target: T2, OTUD7B (UniProt Q6GQQ9)
T2 sequence (whole entry): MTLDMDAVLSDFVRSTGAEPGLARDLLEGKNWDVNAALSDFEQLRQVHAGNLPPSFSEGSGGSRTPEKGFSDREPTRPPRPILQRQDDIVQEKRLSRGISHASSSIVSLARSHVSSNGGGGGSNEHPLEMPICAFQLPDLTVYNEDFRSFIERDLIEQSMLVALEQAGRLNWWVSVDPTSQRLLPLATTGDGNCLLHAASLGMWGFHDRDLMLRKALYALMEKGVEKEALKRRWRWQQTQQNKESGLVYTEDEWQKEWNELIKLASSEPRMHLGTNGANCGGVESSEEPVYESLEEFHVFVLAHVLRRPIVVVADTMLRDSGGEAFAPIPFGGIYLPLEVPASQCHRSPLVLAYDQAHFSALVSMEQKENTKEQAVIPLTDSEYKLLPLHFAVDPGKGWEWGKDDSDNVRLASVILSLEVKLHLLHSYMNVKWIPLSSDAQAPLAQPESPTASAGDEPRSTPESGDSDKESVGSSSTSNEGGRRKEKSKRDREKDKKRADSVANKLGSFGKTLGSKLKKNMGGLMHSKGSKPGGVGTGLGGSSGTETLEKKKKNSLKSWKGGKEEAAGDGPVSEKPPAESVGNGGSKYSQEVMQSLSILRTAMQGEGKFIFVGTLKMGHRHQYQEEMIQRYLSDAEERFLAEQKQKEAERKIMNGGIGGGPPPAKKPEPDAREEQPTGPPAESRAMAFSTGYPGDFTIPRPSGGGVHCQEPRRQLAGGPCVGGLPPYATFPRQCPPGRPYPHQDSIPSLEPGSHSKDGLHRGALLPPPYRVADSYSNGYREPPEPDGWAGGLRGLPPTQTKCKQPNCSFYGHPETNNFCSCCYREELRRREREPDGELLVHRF
In short: as §1

PRPF8 = PRPF8 (UniProt Q6P2Q9)
In short: as §1

PSMD7 = molecular target: T3, PSMD7 (UniProt P51665)
T3 sequence (whole entry): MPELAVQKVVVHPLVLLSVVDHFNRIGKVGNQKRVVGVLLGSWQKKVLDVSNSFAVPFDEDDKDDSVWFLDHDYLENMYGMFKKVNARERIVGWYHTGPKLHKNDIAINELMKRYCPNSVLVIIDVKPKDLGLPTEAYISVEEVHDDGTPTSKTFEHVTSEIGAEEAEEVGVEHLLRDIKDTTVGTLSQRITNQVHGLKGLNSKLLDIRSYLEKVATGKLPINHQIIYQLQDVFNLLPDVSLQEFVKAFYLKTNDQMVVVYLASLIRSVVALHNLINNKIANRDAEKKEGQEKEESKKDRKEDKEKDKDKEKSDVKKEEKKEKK
In short: as §1

UCHL1 = UCHL1 (UniProt P09936)
In short: as §1

UCHL3 = molecular target: T4, UCHL3 (UniProt P15374)
T4 sequence (whole entry): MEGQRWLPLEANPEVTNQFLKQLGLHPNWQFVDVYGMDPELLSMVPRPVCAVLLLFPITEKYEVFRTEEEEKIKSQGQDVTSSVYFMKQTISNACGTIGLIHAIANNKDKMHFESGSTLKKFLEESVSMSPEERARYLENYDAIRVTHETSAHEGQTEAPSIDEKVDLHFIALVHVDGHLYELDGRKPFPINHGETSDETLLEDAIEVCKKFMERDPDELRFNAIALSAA
In short: as §1

UCHL5 = molecular target: T5, UCHL5 (UniProt Q9Y5K5)
T5 sequence (whole entry): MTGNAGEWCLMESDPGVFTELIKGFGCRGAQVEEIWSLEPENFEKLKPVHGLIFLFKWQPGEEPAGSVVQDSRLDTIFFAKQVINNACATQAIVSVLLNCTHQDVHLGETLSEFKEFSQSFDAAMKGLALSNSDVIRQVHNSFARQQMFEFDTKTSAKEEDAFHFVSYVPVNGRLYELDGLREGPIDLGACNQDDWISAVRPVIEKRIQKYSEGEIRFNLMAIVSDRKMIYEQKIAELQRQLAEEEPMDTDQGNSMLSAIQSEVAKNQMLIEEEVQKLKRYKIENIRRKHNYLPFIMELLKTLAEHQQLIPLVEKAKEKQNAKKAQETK
In short: as §1

USP10 = USP10 (UniProt Q14694)
In short: as §1

USP15 = molecular target: T6, USP15 (UniProt Q9Y4E8)
T6 sequence (whole entry): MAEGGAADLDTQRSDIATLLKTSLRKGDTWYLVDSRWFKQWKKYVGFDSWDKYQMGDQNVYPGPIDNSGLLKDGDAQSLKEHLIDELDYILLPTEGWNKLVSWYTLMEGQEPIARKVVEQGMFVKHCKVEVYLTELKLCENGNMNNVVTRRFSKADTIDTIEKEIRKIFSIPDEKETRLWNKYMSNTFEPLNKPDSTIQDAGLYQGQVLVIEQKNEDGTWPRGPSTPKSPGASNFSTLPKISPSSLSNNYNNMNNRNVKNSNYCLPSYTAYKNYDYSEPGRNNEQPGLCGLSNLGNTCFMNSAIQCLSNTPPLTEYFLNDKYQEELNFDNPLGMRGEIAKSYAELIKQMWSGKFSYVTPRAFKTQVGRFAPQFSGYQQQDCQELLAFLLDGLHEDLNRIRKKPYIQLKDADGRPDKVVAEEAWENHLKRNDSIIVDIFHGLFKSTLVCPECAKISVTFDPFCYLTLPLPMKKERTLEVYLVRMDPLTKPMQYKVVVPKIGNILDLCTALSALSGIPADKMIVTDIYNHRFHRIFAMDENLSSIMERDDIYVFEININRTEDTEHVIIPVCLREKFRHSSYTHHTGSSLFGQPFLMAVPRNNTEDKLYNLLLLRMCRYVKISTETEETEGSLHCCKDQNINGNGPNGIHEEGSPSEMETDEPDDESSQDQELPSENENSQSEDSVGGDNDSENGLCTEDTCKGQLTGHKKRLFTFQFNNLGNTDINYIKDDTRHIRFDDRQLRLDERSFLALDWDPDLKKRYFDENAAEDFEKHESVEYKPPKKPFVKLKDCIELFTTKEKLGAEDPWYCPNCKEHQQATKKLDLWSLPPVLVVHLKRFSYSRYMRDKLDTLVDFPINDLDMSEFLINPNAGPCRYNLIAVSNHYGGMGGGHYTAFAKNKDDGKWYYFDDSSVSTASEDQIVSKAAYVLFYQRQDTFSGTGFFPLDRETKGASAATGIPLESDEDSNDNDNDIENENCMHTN
In short: as §1

USP16 = USP16 (UniProt Q9Y5T5)
In short: as §1

Measured: log2 ratio of Biotin-Ahx-Ub-VS probe labelling

Sequence of USP10 (Q14694 whole entry): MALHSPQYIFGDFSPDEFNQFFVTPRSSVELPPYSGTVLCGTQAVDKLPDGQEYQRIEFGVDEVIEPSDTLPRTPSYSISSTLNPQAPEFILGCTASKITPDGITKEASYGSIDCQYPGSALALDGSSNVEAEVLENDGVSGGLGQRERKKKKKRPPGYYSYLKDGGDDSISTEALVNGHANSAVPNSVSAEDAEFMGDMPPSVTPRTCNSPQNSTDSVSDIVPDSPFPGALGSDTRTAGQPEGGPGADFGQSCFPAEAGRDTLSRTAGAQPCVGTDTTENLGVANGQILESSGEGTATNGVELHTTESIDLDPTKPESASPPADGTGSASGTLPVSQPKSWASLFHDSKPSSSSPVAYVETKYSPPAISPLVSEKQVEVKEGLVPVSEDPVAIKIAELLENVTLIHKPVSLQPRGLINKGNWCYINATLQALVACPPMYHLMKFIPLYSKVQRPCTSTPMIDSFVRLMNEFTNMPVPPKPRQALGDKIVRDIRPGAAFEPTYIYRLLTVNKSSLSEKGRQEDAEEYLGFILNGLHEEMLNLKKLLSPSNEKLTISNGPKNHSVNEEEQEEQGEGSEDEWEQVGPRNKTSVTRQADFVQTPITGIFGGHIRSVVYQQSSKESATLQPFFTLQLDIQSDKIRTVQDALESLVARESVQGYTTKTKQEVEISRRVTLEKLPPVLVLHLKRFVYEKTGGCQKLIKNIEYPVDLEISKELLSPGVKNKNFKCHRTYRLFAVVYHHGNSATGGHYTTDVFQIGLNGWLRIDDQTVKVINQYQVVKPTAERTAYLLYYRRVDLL
Sequence of UCHL1 (P09936 whole entry, looked up): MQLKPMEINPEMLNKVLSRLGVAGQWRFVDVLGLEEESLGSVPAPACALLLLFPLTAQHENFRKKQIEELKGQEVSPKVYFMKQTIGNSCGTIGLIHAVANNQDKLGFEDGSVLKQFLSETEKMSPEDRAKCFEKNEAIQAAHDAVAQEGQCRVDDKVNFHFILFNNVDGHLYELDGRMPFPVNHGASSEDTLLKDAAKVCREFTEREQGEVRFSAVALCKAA
Sequence of USP16 (Q9Y5T5 whole entry, looked up): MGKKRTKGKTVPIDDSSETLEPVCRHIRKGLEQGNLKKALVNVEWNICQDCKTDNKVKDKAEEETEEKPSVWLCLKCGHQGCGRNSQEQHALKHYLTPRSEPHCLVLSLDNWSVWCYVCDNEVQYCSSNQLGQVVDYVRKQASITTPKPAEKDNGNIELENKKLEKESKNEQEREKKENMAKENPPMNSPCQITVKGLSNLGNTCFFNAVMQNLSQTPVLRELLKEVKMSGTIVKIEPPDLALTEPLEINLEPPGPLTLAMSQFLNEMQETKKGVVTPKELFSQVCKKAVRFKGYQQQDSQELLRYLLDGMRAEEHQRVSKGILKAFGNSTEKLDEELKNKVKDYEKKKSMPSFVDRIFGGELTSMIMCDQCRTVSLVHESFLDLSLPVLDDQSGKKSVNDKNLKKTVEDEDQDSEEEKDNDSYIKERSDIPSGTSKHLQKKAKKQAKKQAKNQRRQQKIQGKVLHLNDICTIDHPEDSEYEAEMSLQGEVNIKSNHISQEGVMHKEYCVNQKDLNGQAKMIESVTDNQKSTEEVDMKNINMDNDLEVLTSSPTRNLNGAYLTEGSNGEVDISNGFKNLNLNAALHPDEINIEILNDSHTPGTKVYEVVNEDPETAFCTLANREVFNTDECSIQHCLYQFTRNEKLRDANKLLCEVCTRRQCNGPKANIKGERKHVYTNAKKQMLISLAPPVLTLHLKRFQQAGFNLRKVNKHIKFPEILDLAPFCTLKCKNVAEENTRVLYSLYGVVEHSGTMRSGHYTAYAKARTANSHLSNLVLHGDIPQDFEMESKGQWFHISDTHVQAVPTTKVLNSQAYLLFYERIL

O=C(CCl)N1CCC(c2nc3ccccc3o2)CC1
active: UCHL1 -1.65
inactive: OTUD6B -0.508 | OTUD7B -0.632 | PRPF8 -0.0832 | PSMD7 -0.495 | UCHL3 0.054 | UCHL5 -0.349 | USP10 -0.114 | USP15 -0.214 | USP16 0.149
